HTR5A ag ctr – HTR5A agonism, opioid heterodimer counter-screen | HTR5A agonist assay, luminescence, cell-based | activation, % at 9.3 µM | 0.61% of 340,000 active | AID 504692; in the data active means activation mostly above about 9.5%, no sharp cut-off; inactive means mostly below about 7.6%;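 further: 0% = cells with vehicle only and 100% = reference agonist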
MOR-DOR ag-1 – OPRM1-OPRD1 heterodimerization agonism | P35372+P41143 | cells, luminescence | activation, % at 9.3 µM | 0.3% of 340,000 active; in the data active means activation above about 18%;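 further: 0% = vehicle-treated cells and 100% = reference agonist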
Target sequence (P35372 whole entry, looked up): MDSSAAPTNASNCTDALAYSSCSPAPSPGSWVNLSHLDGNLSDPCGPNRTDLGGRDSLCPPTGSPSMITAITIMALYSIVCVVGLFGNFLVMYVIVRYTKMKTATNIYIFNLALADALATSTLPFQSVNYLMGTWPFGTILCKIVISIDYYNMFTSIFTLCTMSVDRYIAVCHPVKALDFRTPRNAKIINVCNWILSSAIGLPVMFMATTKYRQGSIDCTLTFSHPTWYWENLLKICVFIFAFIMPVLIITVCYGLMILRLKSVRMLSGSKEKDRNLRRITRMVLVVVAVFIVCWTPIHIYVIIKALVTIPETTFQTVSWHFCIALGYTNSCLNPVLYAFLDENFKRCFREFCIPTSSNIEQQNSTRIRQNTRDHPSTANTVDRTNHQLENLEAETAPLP
Target sequence (P41143 whole entry, looked up): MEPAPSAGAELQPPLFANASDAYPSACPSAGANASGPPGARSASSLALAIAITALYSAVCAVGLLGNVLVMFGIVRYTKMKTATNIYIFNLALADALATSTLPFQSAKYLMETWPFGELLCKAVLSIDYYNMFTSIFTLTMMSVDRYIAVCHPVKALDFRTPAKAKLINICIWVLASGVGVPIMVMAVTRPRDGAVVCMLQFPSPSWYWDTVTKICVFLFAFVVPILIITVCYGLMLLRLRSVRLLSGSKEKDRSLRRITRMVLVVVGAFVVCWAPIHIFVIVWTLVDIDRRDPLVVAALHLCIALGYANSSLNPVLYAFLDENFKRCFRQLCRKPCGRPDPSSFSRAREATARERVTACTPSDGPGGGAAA
HTR5A inv ag – counter-screen for OPRM1-OPRD1 inverse agonists: human HTR5A inverse agonism. P47898. HTR5A cell line, luminescence. inhibition, % at 9.3 µM. 0.083% of 340,000 active. AID 504634; in the data active means inhibition mostly above about 23%, no sharp cut-off; inactive means mostly below about 18%;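 further: 0% = cells with DMSO and 100% = no-cell wells with DMSO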
MOR-DOR inv ag-1 – inverse agonist of human OPRM1-OPRD1 heterodimerization; P35372+P41143; cell-based MOR-DOR heterodimer luminescence, inverse agonism; inhibition, % at 9.3 µM; 0.21% of 340,000 active; AID 504357; in the data active means inhibition above about 22%, passing the limit was not always enough;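 further: 0% = cells with DMSO and 100% = wells without cells with DMSO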
MOR-DOR inv conf – OPRM1-OPRD1 heterodimer inverse agonism, confirmation; AID 504900; inhibition, % at 9.3 µM; 20% of 580 active; shares compounds with MOR-DOR inv ag-1; cells expressing OPRM1/OPRD1 heterodimer, luminescence; in the data active means inhibition above about 32%;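 further: 0% = cells with DMSO and 100% = wells lacking cells with DMSO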
HTR5A inv ctr2 – inverse agonist of human HTR5A in OPRM1-OPRD1 counter-screen. 580 tested, under 10 active. inhibition, % at 9.3 µM. AID 504914. shares compounds with MOR-DOR inv ag-1. HTR5A-expressing cells, luminescence, inverse agonism;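 further: 0% = cells with DMSO and 100% = no-cell wells with DMSO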
MOR-DOR inv ag-2 – opioid heterodimer inverse agonism, HTR5A counter-screen | 190 tested, under 10 active | shares compounds with HTR5A inv ag | inhibition, % at 9.3 µM | U2OS counter-screen cells, complementation luminescence | AID 504912;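 further: 0% = cells with DMSO and 100% = wells without cells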
HTR5A inv conf – confirmation of human HTR5A inverse agonists; HTR5A-expressing cells, inverse agonism, luminescence; 190 tested, under 10 active; shares compounds with HTR5A inv ag; inhibition, % at 9.3 µM;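 further: 0% = cells with DMSO and 100% = no cells with DMSO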
MOR-DOR ag-2 – promotes OPRM1-OPRD1 heterodimerization in HTR5A counter-screen | U2OS counter-screen cells, complementation luminescence, 3 h | AID 504913 | 13% of 800 active | shares compounds with HTR5A ag ctr | activation, % at 9.3 µM; in the data active means activation above about 18%
HTR5A ag conf – confirmation of human HTR5A agonists; HTR5A agonist cell assay, luminescence; activation, % at 9.3 µM; shares compounds with HTR5A ag ctr; 17% of 800 active; AID 504915; in the data active means activation above about 17%;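 further: 0% = cells with vehicle only and 100% = full reference agonist response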
An asterisk follows results filed as active; · = no result given. Only some compounds are listed: those with a hit (about 1.1% of all), similar ones and a draw of the others. Unless noted, how the calls were made is not given here.

SMILES	HTR5A ag ctr	MOR-DOR ag-1	HTR5A inv ag	MOR-DOR inv ag-1	MOR-DOR ag-2	HTR5A ag conf	others
COC(COC(N)=O)C1=C(N2CC2)C(=O)C(C)=C(N2CC2)C1=O (centres undefined)	0.8	2.9	-3.2	-12.7	·	·
Cc1ccc(N/N=C/c2c(O)n(-c3ccccc3)c(=O)[nH]c2=O)cc1	0.0	-6.8	0.1	31.9*	·	·	MOR-DOR inv conf=-10.0;HTR5A inv ctr2=-0.7
CC(C)CNC(=O)/C=C/C=C/CCCCCC/C=C/c1ccc2c(c1)OCO2	3.1	-4.8	3.0	24.4	·	·
Cc1ccc(C2SCC(=O)Nc3c2c(=O)[nH]n3C2CCOC(C)(C)C2)cc1 (centres undefined)	-3.4	-2.7	8.6	11.5	·	·
COc1ccc(CNC(=O)/C=C/c2ccc3[nH]cc(CCN(C)C)c3c2)cc1	5.0	0.4	-62.5	-2.3	·	·
COC(=O)C1=C(c2ccc(F)cc2OCc2ccccc2)C[C@@H]2CC[C@H]1N2C(=O)NCc1cccc(C(F)(F)F)c1	-5.2	-1.6	-14.5	8.5	·	·
CNCCc1c[nH]c2ccc(O)cc12	124.1*	-1.7	-303.7	9.4	2.9	5.7
CC1CC(OC(=O)c2ccccc2)(c2ccccc2)C(C)CN1C (centres undefined)	-2.2	-5.0	5.2	24.9	·	·
COc1ccc2c(CCN)c[nH]c2c1	31.6*	-0.8	-190.1	4.8	-1.2	-0.9
COP(=O)(Cc1ccc(C#N)o1)OC	15.4*	-2.0	-11.4	10.3	-0.3	-3.1
COC(=O)C1=C(c2ccc(C(C)=O)cc2)C[C@@H]2CC[C@H]1N2C(=O)NC1Cc2ccccc2C1	3.2	-0.7	4.4	3.9	·	·
Cc1nc2ccccc2c(=O)n1/N=C/c1cc(Br)cc(Br)c1O	-1.2	3.7	-8.4	-19.7	·	·
CCCN(CCC)[C@@H]1CCc2cccc(O)c2C1	42.6*	-0.9	-152.3	4.8	1.1	67.3*
CCC(CO)(C(=O)OC1CC2CCC(C1)N2C)c1ccccc1 (centres undefined)	16.2*	1.1	1.0	-5.7	-0.1	-0.6
CCC1CCCCN1CC(=O)c1ccc(OC(F)F)cc1 (centres undefined)	6.0	-8.0	17.3	42.4*	·	·	MOR-DOR inv conf=14.2;HTR5A inv ctr2=40.8
COc1ccccc1CCNC1CCCCCC1	-3.3	-0.2	12.3	1.1	·	·
COC(=O)C1=C(c2cccc(OC)c2OC)C[C@@H]2CC[C@H]1N2C(=O)NCc1ccco1	3.8	-0.2	3.2	1.2	·	·
COC(=O)C1=C(c2cccc(OCc3ccccc3)c2)C[C@@H]2CC[C@H]1N2C(=O)NCCCOC(C)C	-0.9	-0.9	-17.8	5.0	·	·
O=[N+]([O-])c1oc2ccc3ccccc3c2c1CCO	0.9	2.0	-3.6	-8.8	·	·
CCC1C(c2ccccc2)NC(c2ccccc2)CC1(O)c1ccc(F)cc1 (centres undefined)	16.8*	8.1	-43.7	-39.8	8.9	1.3
COC1=C(C)C(=O)C2=C(C1=O)C(CO)N1C(C#N)C3CC4C(C1C2N1CCOC41)N3C (centres undefined)	4.9	8.3	-18.9	-36.4	·	·
N#CC(CCN1CCOCC1)(c1ccccc1)c1ccccc1	-0.6	-4.1	2.3	21.3	·	·
O=[N+]([O-])c1ccc(Cl)cc1	1.5	-3.4	-6.1	18.1	·	·
CC1CN(O)C2CCc3nonc3C12O (centres undefined)	-9.2	-8.7	22.3	42.6*	·	·	MOR-DOR inv conf=-23.5;HTR5A inv ctr2=-5.7
COC(=O)C1=C(c2cccc(OC)c2OC)C[C@@H]2CC[C@H]1N2C(=O)NCc1cccc2ccccc12	-5.0	2.9	-10.8	-15.7	·	·
SMILES	HTR5A ag ctr	MOR-DOR ag-1	HTR5A inv ag	MOR-DOR inv ag-1	MOR-DOR ag-2	HTR5A ag conf	others
CN1C[C@H](CO)C[C@@H]2c3cccc4[nH]cc(c34)C[C@H]21	16.3*	-0.2	-61.2	1.0	1.1	23.3*
C[C@H]1CCC/C=C/[C@@H]2C[C@H](O)C[C@H]2[C@@H](O)/C=C/C(=O)O1	-1.4	-9.5	5.2	41.8*	·	·	MOR-DOR inv conf=-455.3;HTR5A inv ctr2=-24.0
CC1CN(O)C2CCc3c(no[n+]3[O-])C12O (centres undefined)	2.9	-5.3	-28.6	31.1*	·	·	MOR-DOR inv conf=-29.1;HTR5A inv ctr2=3.1
CC(=O)Nc1ccc(S(=O)(=O)N2Cc3cnnn3-c3ccccc3C2C#N)cc1 (centres undefined)	-1.9	-0.9	6.4	4.3	·	·
COc1cc(CNCCc2c[nH]c3ccccc23)cc(OC)c1	15.4*	-3.5	-57.4	16.8	368.7*	2.1
Cc1[nH]c2ccc(O)cc2c1CCN	40.3*	0.5	-143.9	-2.8	0.9	50.3*
Cc1cccc(CCNCc2cc3cc(C)cc(C)c3[nH]c2=O)c1	3.5	-3.0	-13.1	13.8	·	·
C=CCn1c(O)c(C(CC)=NCCc2c[nH]c3ccccc23)c(=O)[nH]c1=O	31.5*	-0.7	-103.5	3.4	-1.8	-0.7
CC1=C(N2CC2)C(=O)C(CO)=C(N2CC2)C1=O	-7.9	-9.7	30.3	42.5*	·	·	MOR-DOR inv conf=-4.4;HTR5A inv ctr2=-0.1
CCCCn1c(NC(=O)c2ccco2)c(C(=O)OCC)c2nc3ccccc3nc21	-1.3	-7.9	2.3	44.8*	·	·	MOR-DOR inv conf=-13.5;HTR5A inv ctr2=-11.7
COc1ccc(CNC(=O)C(NC(C)=O)C(C)C)cc1OC (centres undefined)	-6.5	-1.9	18.4*	9.7	·	·	MOR-DOR inv ag-2=5.2;HTR5A inv conf=-8.0

Screens deposited in PubChem by The Scripps Research Institute Molecular Screening Center.
